# Source: PubChem BioAssay (National Center for Advancing Translational Sciences (NCATS))
# Compounds with a hit are over-represented: about 1.6% of the library has one in this group of screens.
# p53ts 39C tox = kills p53ts cells at the nonpermissive temperature | H1299-p53A138V viability at 39C, ATP luminescence, 24 h | Potency, µM (titrated, usually from 46.1 µM), without a hit: at the top dose activity change, negative = cell killing, most hits filed as cytotoxic | 1.5% of 130,000 active | AID 902; also: % is scaled to controls: 0 for no effect and ±100 for the full control effect; nearly all actives have a fitted effect of over 55% in size
# IkB sig inh = IkB pathway inhibition in ABC-DLBCL cells | ABC-DLBCL IkBa-CBG/CBR dual luciferase ratio, 4 h; response scale: scaled: untreated 0%, proteasome inhibitor 100% | Potency, µM (titrated, usually from 57.1 µM), for inactives: at the top dose IkBa stabilization activation | 0.04% of 110,000 active | AID 445; active = well fitted curve in the direction sought with a large enough effect in the signal ratio, not every such curve was filed as active; inconclusive = small, poorly fitted or top-dose-only effect, or a change in a side signal; the % refers to the signal ratio;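 also: the direction sought is a rising ratio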
#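 In this assay, an IκBα–CBG68 fusion accumulates when IKK-driven degradation is blocked; native CBR normalizes for cell number. OCI-Ly3 cells were treated 4 h with compound and doxycycline, then green and red light read after Chroma-Glo addition.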
# p53ts 32C tox = p53ts cell cytotoxicity, permissive temperature | 0.93% of 130,000 active | H1299-p53A138V at 32C, ATP luminescence viability, 24 h | AID 924 | Potency, µM (doses to about 46.1 µM), inactives show top-dose activity change, negative = cytotoxicity, usual class: cytotoxic;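 also: 0% = DMSO and -100% = full killing by reference compound; nearly all actives have a fitted effect of over 55% in size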
#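 Viability by ATPlite luminescence after 24 h compound treatment (up to 46 uM) at the permissive 32C. Cells are H1299 carrying p53 A138V. Scale runs from DMSO basal to 100 uM tamoxifen as full kill; AC50 from Hill fits.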
# Imprint erasure = genomic imprint erasure induction; mouse ES Peg3-LacZ reporter, beta-gal luminescence, 40 h; Potency, µM (highest dose often 60.7 µM), for the others: at the top dose activity change, positive = activation, actives largely listed as activators; 0.02% of 110,000 active; AID 1948
#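 Each well holds 300 Peg3LacZ-Neo (maternal) female ES cells incubated 40 h at 37C, 5% CO2. LacZ is measured by BetaGlo luminescence, with AC50 and maximum efficacy derived from dose-response curves.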
# * hit, by the source's call; ? = inconclusive; / = not tested or not shown; ! = not confirmed by another sample; [ ] = another dose, or the depositor's remark. Unless noted, calls follow the shape of the dose curve; as a rule, active = well fitted curve in the direction sought with a large enough effect; inconclusive = small, poorly fitted or top-dose-only effect, or another doubt; inactive = no such curve, though single readings can be large; an effect the other way counts as inactive or inconclusive. Potency is read from the fitted curve at half-maximal effect.
SMILES,p53ts 39C tox,IkB sig inh,p53ts 32C tox,Imprint erasure
CCCC[C@@H]1C[C@H]1C(NC(=O)c1ccccc1)c1ccccc1 (stereo partly drawn),-7%,/,15%,-16%
CCC(Sc1nnc2c(n1)[nH]c1ccccc12)C(=O)Nc1nnc(C(C)C)s1 (stereo not drawn),10µM*,8%,?,23%[10.9 µM]
CC(C)Cn1c(/C=C/c2ccc(F)cc2)nc2ccccc21,10µM*,?,13µM*,-9%[10.9 µM]
Cc1ccc(Cl)cc1Nc1nn2c(=O)c3ccc(C(=O)NCc4ccc(F)cc4)cc3nc2s1,13µM*,?,1%,-12%[10.9 µM]
COc1cccc2c1[C@@H]1CN(CCCCn3c(=O)[nH]c4c(sc5ncc(-c6ccccc6)nc54)c3=O)C[C@H]1CO2,?,-5%,?,/
O=C(Cn1c(=O)c2ccccc2n(CC(=O)Nc2ccc(F)cc2)c1=O)NCCc1ccccc1,-2%,?,2%,-8%[10.9 µM]
c1ccc(-c2noc(-c3ccncc3)n2)nc1,?,1%,?,-92%
CCN1c2ccccc2NC2C1C(C(C)=O)C(=O)N2c1ccc(Cl)cc1 (stereo not drawn),20µM*,?,?,3%
Cc1ccc(-c2cn3cccnc3n2)cc1NC(=O)Nc1ccc(F)cc1,33%,0%,-10%,4%[10.9 µM]
CC1(C)Cc2c(sc(NC(=O)c3ccco3)c2C#N)CO1,13µM*,-3%,10µM*,-59%
Cc1ccc(-n2c(=O)c3ccc(C(=O)NCc4ccco4)cc3n(Cc3ccc(Cl)cc3)c2=O)cc1,13µM*,-1%,-27%,-11%[10.9 µM]
COc1ccc(-c2nnc(Nc3nc4c(OC)cccc4s3)o2)cc1,13µM*,?,?,-19%
CC(=O)Nc1c(C)nn(-c2ccccc2)c1N1CCC(C(=O)Nc2ccccc2F)CC1,18%,0%,18%,8%[10.9 µM]
Cc1cc(NC(=O)c2ccc3c(c2)OCO3)no1,13µM*,1%,10µM*,-78%
Oc1ccc(Cl)c2cccnc12,-14%,/,-10%,-2%
CCOc1ccc(CCNC(=O)Cn2c(-c3cccs3)cc3cc(F)ccc32)cc1OCC,7.9µM*,?,-17%,-10%[10.9 µM]
O=C(Nc1ccc(C(=O)N2CCCCC2)cc1)c1nsc2ccccc12,3.2µM*,?,3.2µM*,-69%[10.9 µM]
Cc1ccc(C(C)C)c(OCC(=O)Nc2ccc(Cl)cn2)c1,-5%,?,0%,-19%
CCOc1ccc(-c2cc(C(=O)N3CCN(C)CC3)c3ccccc3n2)cc1,4µM*,2%,2.5µM*,-10%
O=C(/C=C/N1CCOCC1)c1cc2ccccc2o1,?,6%,13µM*,-41%
CCCCN(C)CCCNC(=O)C1CCN(c2nc3ccc(CC)cc3s2)CC1,?,?,13µM*,-9%[10.9 µM]
Cc1cccc(C)c1NC(=O)Cn1c(=O)cc(C)c2c(C)nn(-c3cccc(Cl)c3C)c21,-21%,0%,4%,-10%[10.9 µM]
CN1CCN(C2Cc3ccccc3Sc3ccc(S)cc32)CC1 (stereo not drawn),/,/,/,-9%
O=C(COc1ccc(Cl)cc1)Nc1ccc(-c2nc3ccccc3s2)c(O)c1,47%,8%,5%,-6%[10.9 µM]
O=C(Nc1ccc2c(c1)OCCO2)c1cncc(Br)c1,10µM*,13%,10µM*,-63%
SMILES,p53ts 39C tox,IkB sig inh,p53ts 32C tox,Imprint erasure
C=C1CC[C@@H]2[C@](C)(CC[C@@H](O)[C@]2(C)CO)[C@@H]1C/C=C1/C(=O)OC[C@H]1O,/,10%[11.4 µM],/,/
Clc1ccc(-c2cn3cc(Cc4ccccc4)sc3n2)cc1,6.3µM*,?,?,-4%[10.9 µM]
COc1ccc(C2CC(c3cccs3)=Nc3ccccc3S2)cc1 (stereo not drawn),47%,/,25µM*,/
COCCCNc1ncnc2c1cnn2-c1ccc(F)cc1,10µM*,-2%,?,-15%[10.9 µM]
CCCCN(CCCC)S(=O)(=O)c1ccc(C(=O)Nc2nnc(COC)o2)cc1,10µM*,-1%,-13%,-23%
c1ccc(CN2CCN(c3nc4ccccc4n4cnnc34)CC2)cc1,-1%,-3%,-13%,-17%
Cc1nnc(SCC(=O)NCc2cccc(F)c2)c2nn(-c3ccccc3)c(C)c12,5%,-3%,19%,-7%[10.9 µM]
CCOC(=O)c1ccc(NS(=O)(=O)c2ccc3[nH]c4c(c3c2)CCCCC4)cc1,16µM*,?,?,-13%[10.9 µM]
CCOc1ccc(C(=O)Nc2ccc3oc(-c4cccc5ccccc45)nc3c2)cc1,10µM*,7%,-23%,-10%[10.9 µM]
CCOc1ccccc1N1CC(c2nc3ccccc3n2CCCCOc2cc(C)ccc2C)CC1=O (stereo not drawn),?,?,?,-8%[10.9 µM]
COCCCNC(=O)c1ccc(-n2c(-c3ccccc3)cc3c2CCC(C)C3)cc1 (stereo not drawn),?,-2%,-3%,?
COc1ccc(C(=O)Nc2ccc(C)cn2)c(OC)c1,0.63µM*,?,0.5µM*,-89%
CC(C)CC(=O)Nc1cccc(-c2cn3cccnc3n2)c1,?,-1%,?,8%[10.9 µM]
CC(C)CCn1c(/C=C/c2ccccc2)nc2ccccc21,?,?,?,-6%[10.9 µM]
Cc1c(C(=O)O)c(O)cc2c1C(=O)c1c(O)c([C@@H]3O[C@H](CO)[C@@H](O)[C@H](O)[C@@H]3O)c(O)c(O)c1C2=O,/,0%[11.4 µM],/,/
CCCOc1ccc(N)cc1N,-21%,27%,20µM*,-21%
Clc1ccccc1OCc1nc(-c2ccccn2)no1,?,?,?,-77%
CC(C)(C)CC(C)(C)c1ccc(O)c(Cc2ccc(Cl)cc2Cl)c1,25µM*,/,?,-35%
Cc1cc(Cl)ccc1NS(=O)(=O)c1c(C(=O)N2CCC(C)CC2)c(C)n(C)c1C,-17%,?,9%,-5%[10.9 µM]
CC1=CC(C)(C)Nc2ccc(OC(=O)c3ccco3)cc21,?,?,?,-33%
c1cn2c(NC3CCCC3)c(-c3ccc(N4CCOCC4)cc3)nc2cn1,16µM*,0%,10µM*,-9%
Cc1ccc(CNC(=O)CSc2nc3ccsc3c(=O)n2-c2ccc(C(=O)O)cc2)cc1,-12%,0%,-1%,-5%[10.9 µM]
C[C@H](N)C1CCC(C(=O)Nc2ccncc2)CC1 (stereo partly drawn),10%,-13%,31%,/
CC(=NCc1ccco1)c1c(O)n(C2CCCCC2)c(=O)[nH]c1=O,8%,-3%,9%,-10%
O=C(NC1CCCCC1)c1ccc(CSc2nc3cccnc3n2Cc2ccccc2F)cc1,/,/,-14%,/
SMILES,p53ts 39C tox,IkB sig inh,p53ts 32C tox,Imprint erasure
COc1ccc(OC)c(CNC(=O)CN2CC(C)Sc3ccccc32)c1 (stereo not drawn),-15%,1%,2%,-8%[10.9 µM]
O=C1c2ccccc2NC(c2ccc3c(c2)OCCO3)N1c1ccc2c(c1)OCCO2 (stereo not drawn),5µM*,0%,6.3µM*,-89%
CCc1ccc(S(=O)(=O)Nc2ccc(O)c(C(=O)O)c2)cc1,10%,/,3%,/
COc1ccccc1Nc1nn2c(=O)c3ccc(C(=O)NCc4cccs4)cc3nc2s1,10µM*,?,3.2µM*,-28%[10.9 µM]
CCN1CCN(Cc2ccc(NC(=O)Nc3ccccc3Cl)cc2)CC1,7.9µM*,1%,10µM*,-16%
CCc1ccccc1NC(=O)Cn1c(=O)n(CCc2ccccc2)c(=O)c2sc3ccccc3c21,10µM*,-1%,-12%,-12%[10.9 µM]
